Screening data: PubChem BioAssay, National Center for Advancing Translational Sciences (NCATS)
HPGD block: inhibitors of human 15-hydroxyprostaglandin dehydrogenase (HPGD); P15428; purified HPGD, NADH fluorescence kinetic, PGE2 substrate; Potency, µM, for the others: at the highest dose activity change, negative = inhibition, hits mostly inhibitors; 150,000 tested, 4.3% active; AID 894; further: potency means the concentration at half of the fitted maximal effect
Target sequence (P15428 whole entry, looked up): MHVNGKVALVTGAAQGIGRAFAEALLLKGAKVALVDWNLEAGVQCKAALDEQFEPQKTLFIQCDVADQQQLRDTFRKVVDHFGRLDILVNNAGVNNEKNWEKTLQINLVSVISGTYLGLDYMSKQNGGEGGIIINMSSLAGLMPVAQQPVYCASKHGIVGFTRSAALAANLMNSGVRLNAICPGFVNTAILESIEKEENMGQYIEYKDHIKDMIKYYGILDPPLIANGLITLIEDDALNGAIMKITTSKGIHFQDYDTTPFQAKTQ
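20 nM HPGD preincubated 15 min at room temperature with compound in 50 mM Tris-HCl pH 8, 0.01% Tween 20. Started with 1 mM NAD+ and 30 uM prostaglandin E2; NADH fluorescence (360/450 nm) read 5 times over 30-s intervals, last minus first.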
ALDH1A1 inh: inhibitors of human aldehyde dehydrogenase 1A1 | P00352 | Purified ALDH1A1, NADH fluorescence, propionaldehyde substrate | Potency, µM (series often up to 75.3 µM), for inactives: at the top dose activity, negative = inhibition, actives largely listed as inhibitors | 220,000 tested, 7.3% active | AID 1030;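 further: potency means the concentration at half of the fitted maximal effect; plate controls were no enzyme wells and a reference inhibitor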
IMPase cell inh: IMPase inhibition in cells | CHO-M1 cells, IP1 accumulation, HTRF TR-FRET ratio | inhibition (IP1 accumulation), % at 46.1 µM | P97697 | 120,000 tested, under 10 active | AID 901; active means well fitted curve in the direction sought with a large enough effect in the signal ratio, not every such curve was filed as active; inconclusive means small, poorly fitted or top-dose-only effect, or a change in a side signal; inactive means no such curve, though single readings can be large or run the other way; the % refers to the signal ratio;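 further: cells stimulated with carbachol in lithium chloride buffer; plate controls were DMSO basal wells for no effect and reference inhibitor wells for full effect; higher means more IMPase inhibition seen as more IP1 and lower FRET ratio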
Target sequence (P97697 whole entry, looked up): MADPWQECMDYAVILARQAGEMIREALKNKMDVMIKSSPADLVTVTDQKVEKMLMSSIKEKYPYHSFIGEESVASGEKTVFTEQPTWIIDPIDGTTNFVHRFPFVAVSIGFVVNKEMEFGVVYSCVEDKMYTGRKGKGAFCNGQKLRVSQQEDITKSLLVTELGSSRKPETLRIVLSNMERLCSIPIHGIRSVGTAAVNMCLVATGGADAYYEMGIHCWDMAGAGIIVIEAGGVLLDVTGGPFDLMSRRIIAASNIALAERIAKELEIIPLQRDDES
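Cellular IMPase inhibition is scored as a rise in cytosolic IP1, detected by competitive TR-FRET between d2-labelled IP1 and a europium anti-IP1 antibody. M1-expressing CHO cells were stimulated with carbachol for 30 min at 37C, with lithium (50 mM LiCl) present in the buffer.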
Starred values were filed as active, the others as inactive; ? = inconclusive; nt = no result given; ! = not active in a repeat; [ ] = dose if it differs, or a comment. The list is not random: actives were taken first. Their share in the collection is about 9%. Unless noted, the call rests on the fitted dose curve; in most records, active means well fitted inhibition curve with a large enough effect (not every such curve was filed as active); inconclusive means small, poorly fitted or top-dose-only effect, or another doubt; inactive means no such curve, though single readings can be large or run the other way. Unless noted, on the % scale 0 is the no-effect control and ±100 the full control effect.

SMILES	HPGD block	ALDH1A1 inh	IMPase cell inh
S=C(NCCc1ccccc1)N1CCN(C(c2ccccc2)c2ccccc2)CC1	-13%	?	nt
O=C(O)CC1S/C(=N\N=C/c2ccccc2)N(c2ccc(O)cc2)C1=O (stereo unspecified)	nt	1%	-19
CCc1cc(=O)oc2cc(C)c3c(C)coc3c12	-27%	?	0
CN1C(=S)N(c2ccccc2)C(=O)/C1=C/c1cccs1	-24%	10%	nt
COC(=O)c1ccc(C(=O)Nc2ccc(C(C)C)cc2N)cc1	nt	1%	nt
CCOC(=O)CSc1nc2sc3c(c2c(=O)[nH]1)CCCC3	16µM*	0%	-1
CCc1cc(C(=O)NNC(=S)Nc2ccccc2C)cs1	-17%	25µM*	-7
C(=N\N(Cc1ccccc1)c1ccccc1)/c1ccco1	nt	14µM*	nt
CCn1nnc(NC(=O)c2ccc(-c3ccc(Cl)cc3)o2)n1	?	?	-8
O=C(c1cc2ccccc2c(=O)o1)N1CCCC1	-13%	-7%	nt
CCOC(=O)C(=O)/C(=C\N(C)C)c1onc(-c2c(Cl)cccc2Cl)c1C(=O)OC	14µM*	11%	6
N#Cc1ccc(CN2CCC3(CC2)CCN(C(=O)c2cnccn2)CC3)cc1	0%	18%	nt
CN1CCN(C(=S)Nc2cc([N+](=O)[O-])ccc2Cl)CC1	-11%	20µM*	nt
COc1ccc(-n2c(SCC(=O)C(C)(C)C)nc3ccsc3c2=O)cc1	nt	-12%	nt
CCCCOc1ccc(NC(=O)C2CC=CCC2C(=O)O)cc1 (stereo unspecified)	2%	-3%	4
O=C1CC(=C(c2ccccc2)c2ccccc2)C(=O)N1CCCCN1CCN(c2cccc(Cl)c2)CC1	-5%	0%	6
CN1C(=O)c2ccc(NC(=O)c3ccc(N4CCCCC4)c([N+](=O)[O-])c3)cc2C1=O	?	?	-5
CC(C)(C)OC(=O)N[C@@H](CC(=O)OCc1ccccc1)C(=O)O	nt	6%	nt
CCC1=NN2C(=N)/C(=C/c3c(C)nn(-c4ccccc4)c3Cl)C(=O)N=C2S1	-19%	4%	nt
COc1ccc(S(=O)(=O)NCc2ccc3c(c2)cc(C)n3C)cc1	-9%	?	-8
CC(=O)C1CCN(Cc2ccccc2)CC1	-10%	-5%	7
CCO[C@H]1OC(C(=O)Nc2ccccc2)=C[C@@H](c2cn(C(C)=O)c3ccccc23)[C@@H]1CCCO	nt	0%	nt
Cc1ccc(NC(=O)Cn2cnc3sc(C(=O)O)c(C)c3c2=O)cc1Cl	nt	nt	-4
CC(C)(C)c1nc(SCC(=O)NCc2ccco2)c2ccccc2n1	-18%	?	-21
CC(=O)Nc1cccc(CNCc2cccc(NC(C)=O)c2)c1	nt	-3%	nt
SMILES	HPGD block	ALDH1A1 inh	IMPase cell inh
Cc1ccc(S(=O)(=O)NNc2nc3ccccc3nc2C(F)(F)F)cc1	3.2µM*	7.1µM*	0
CC(C)Sc1nc2c(c(=O)n(C)c(=O)n2C)n1Cc1ccc(Cl)cc1	-9%	8.9µM*	-2
N#CCCN(C1CCCCC1)S(=O)(=O)CCOc1ccccc1	-4%	8.9µM*	-3
Cn1c(=O)c2c(nc(CN3CCN(Cc4ccccc4)CC3)n2Cc2cccc(Cl)c2)n(C)c1=O	5%	?	6
COCC(=O)/C=C1\Sc2ccccc2N1C	-22%	?	2
COc1ccc(NC(=S)NN(C)C(=S)Nc2ccc(OC)cc2)cc1	-22%	?	nt
COc1cccc(C(=O)Nc2nc(-c3ccncc3)cs2)c1	nt	20µM*	nt
N=C1C=CC(=C(c2ccc(N)cc2)c2ccc(N)cc2)C=C1	10µM*	7%[13.5 µM]	nt
O=C(/C=C/c1ccccc1)c1cc(Br)ccc(=O)c1O	20µM*	7.1µM*	-4
CCOc1ccc2nc(NC(=O)CS(=O)(=O)c3ccc(C)cc3)sc2c1	-17%	25µM*	3
COCCOC(=O)c1[nH]c2c(c1C)C(=O)CC(c1ccco1)C2 (stereo unspecified)	-11%	?	4
O=C(N1CCOCC1)N1CCC(n2nnc3ccccc32)CC1	-17%	-19%	-5
Cc1nn(-c2ccccc2)c2c1/C(=N/O)CC(C)(C)C2	1%	-4%	8
CC(=O)c1ccc(NC(=O)C2C3C=CC(C3=C(c3ccccc3)c3ccccc3)C2C(=O)O)cc1 (stereo unspecified)	nt	-14%	nt
Oc1ccc(C=NCC2COc3ccccc3O2)cc1 (stereo unspecified)	-9%	18µM*	1
COc1ccccc1CN1CCC2(CC1)CCN(C(C)=O)CC2	-7%	1%	nt
CC(C)CC1OCCC=CC1C (stereo unspecified)	nt	6%[13.5 µM]	nt
CC(C)C(=O)n1nc(-c2cccnc2)nc1NCc1ccc(F)cc1	nt	-1%	nt
Oc1c(I)cc(Cl)c2cccnc12	-9%	25µM*!	-4[20.6 µM]
CC(OC(=O)c1ccc(S(=O)(=O)N(C)C)cc1)C(=O)Nc1ccc(Cl)cn1 (stereo unspecified)	nt	12%	nt
C=C[C@]1(C)Cc2occ(C)c2C[C@H]1C(=C)C(=O)O	-5%	11µM*	nt
CCCCC[C@H](O)/C=C/C=C\C=C\C=C\[C@@H](O)[C@@H](O)CCCC(=O)O	1%	10%	nt
COc1cccc(C2CC(=O)N3CN(c4cccc(Cl)c4C)CSC3=C2C#N)c1OC (stereo unspecified)	7.9µM*	3.2µM*	-4
CCN(/C=N/S(=O)(=O)c1ccc(Cl)cc1)CC	nt	9%	nt
CN(Cc1ccccc1)S(=O)(=O)c1ccc(Cl)nc1	-22%	22µM*	4
SMILES	HPGD block	ALDH1A1 inh	IMPase cell inh
CC(C)c1ccc(NC(=O)C2CCN(C(=O)c3ccc(F)cc3)CC2)cc1	nt	nt	3
C/C(=C\C(=O)c1ccc(F)cc1)Nc1ccc(N2CCOCC2)cc1	-17%	?	1
O=C(NCC1CCCO1)C(Cc1ccccc1)N1C(=O)C2C3C=CC(C4CC34)C2C1=O (stereo unspecified)	nt	0%	nt
CC1CCN(c2nc3c(c(=O)n(C)c(=O)n3C)n2CCSc2nc3ccccc3s2)CC1	-9%	?	8
NNC(=O)c1nnn(-c2nonc2N)c1-c1cccs1	-6%	11µM*	4
COc1cc2c(cc1OC)C(c1ccccc1O)N(C1CC(=O)N(c3ccccc3)C1=O)CC2 (stereo unspecified)	-13%	13µM*	-16
c1ccc(N2CCN(c3ncccn3)CC2)cc1	-6%	-3%	0
COc1ccc(C2=CC(=O)OC(C)(c3ccccc3)O2)cc1 (stereo unspecified)	?	-16%	nt
Cc1ccccc1OCC(O)Cn1c(NCc2ccccc2)nc2c1c(=O)[nH]c(=O)n2C (stereo unspecified)	-1%	2%	8
Cn1c(C(=O)NC2CC2)cc2c(=O)n(C)c3ccccc3c21	-26%	-6%	0
CN1CCN(CCCCOc2ccc(F)cc2)CC1	?	?	-9
O=C(CNC(=S)NC(=O)c1ccccc1Br)c1ccccc1	nt	18µM*	nt
COC(=O)C(N)Cc1ccc(O)cc1 (stereo unspecified)	7%	9%	6
Nc1nc(CN2CCN(c3ccccc3F)CC2)nc(Nc2ccccc2)n1	-6%	?	-5
